Reference: publication PMC4081100, “A DNA-binding-site landscape and regulatory network analysis for NAC transcription factors in Arabidopsis thaliana”

Assays:
Experiment in all cases: universal protein binding microarray (PBM); transcription factors of Arabidopsis thaliana; high values mean tight binding
Details in all cases: protein: recombinant; tags: GST; chain copies: 2; dsDNA, one strand shown
GST-ANAC092(1-176) = target: T1, GST-ANAC092(1-176) (Arabidopsis thaliana, UniProt Q9FKA0 1-176)
T1 sequence: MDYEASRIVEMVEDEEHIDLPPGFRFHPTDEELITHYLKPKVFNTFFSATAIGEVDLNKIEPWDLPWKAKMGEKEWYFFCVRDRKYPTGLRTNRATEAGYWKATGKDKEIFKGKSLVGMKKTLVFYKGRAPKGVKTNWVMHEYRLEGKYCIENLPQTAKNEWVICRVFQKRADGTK
How it was run: (§1)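 Binding is expressed as the normalised enrichment score (E-score). Proteins carrying a GST tag, whether NAC-domain, full-length or DNA-binding-domain forms, were induced in cells, and zinc acetate was added for zinc-finger proteins. After purification on glutathione–Sepharose 4B and quantification by A280 or anti-GST western blot, each was applied in duplicate at 200 to 500 nM final to custom all-10-mer Agilent 4 × 180K arrays made double-stranded by primer extension. Gapped and ungapped 8-mers were scored.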

GST-NTL6(1-168) = GST-NTL6(1-168) (Arabidopsis thaliana, UniProt Q9SCK6 1-168)
Chain of GST-NTL6(1-168) (Q9SCK6 1-168): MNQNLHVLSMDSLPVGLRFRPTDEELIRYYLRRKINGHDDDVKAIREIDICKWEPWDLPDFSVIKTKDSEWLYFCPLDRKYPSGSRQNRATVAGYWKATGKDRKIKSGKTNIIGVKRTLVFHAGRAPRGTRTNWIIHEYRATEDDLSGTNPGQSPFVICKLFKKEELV
How it was run: as §1

GST-ANAC019 NAC domain = target: T2, GST-ANAC019 NAC domain (Arabidopsis thaliana, UniProt Q9C932 14-162)
T2 sequence: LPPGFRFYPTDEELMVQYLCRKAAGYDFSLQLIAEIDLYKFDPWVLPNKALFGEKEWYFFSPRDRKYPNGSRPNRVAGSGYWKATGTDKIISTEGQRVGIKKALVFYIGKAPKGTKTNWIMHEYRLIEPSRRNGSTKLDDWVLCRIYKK
How it was run: as §1

GST-ANAC055(1-171) = target: T3, GST-ANAC055(1-171) (Arabidopsis thaliana, UniProt Q9LDY8 1-171)
T3 sequence: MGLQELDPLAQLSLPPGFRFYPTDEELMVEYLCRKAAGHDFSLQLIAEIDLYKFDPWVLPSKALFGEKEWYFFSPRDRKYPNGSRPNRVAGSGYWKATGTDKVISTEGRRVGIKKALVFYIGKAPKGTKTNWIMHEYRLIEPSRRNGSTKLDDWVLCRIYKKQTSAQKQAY
How it was run: as §1

GST-ATAF1 NAC domain = target: T4, GST-ATAF1 NAC domain (Arabidopsis thaliana, UniProt Q39013 7-158)
T4 sequence: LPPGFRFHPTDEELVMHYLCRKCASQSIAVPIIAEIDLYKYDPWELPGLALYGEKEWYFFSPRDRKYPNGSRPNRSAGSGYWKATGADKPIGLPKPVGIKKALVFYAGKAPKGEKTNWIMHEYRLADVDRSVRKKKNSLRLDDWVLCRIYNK
How it was run: as §1

[1] = target: T5, GST-ANAC092(1-285) full length (Arabidopsis thaliana, UniProt Q9FKA0 1-285)
T5 sequence: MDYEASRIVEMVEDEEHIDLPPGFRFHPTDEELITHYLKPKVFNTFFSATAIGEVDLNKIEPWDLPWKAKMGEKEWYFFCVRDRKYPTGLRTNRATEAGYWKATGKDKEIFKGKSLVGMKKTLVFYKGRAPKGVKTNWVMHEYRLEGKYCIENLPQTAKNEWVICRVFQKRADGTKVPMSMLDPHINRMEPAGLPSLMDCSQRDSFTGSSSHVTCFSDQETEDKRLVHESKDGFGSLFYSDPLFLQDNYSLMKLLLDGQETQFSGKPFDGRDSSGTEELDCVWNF
How it was run: as §1

GST-NAP(1-166) = target: T6, GST-NAP(1-166) (Arabidopsis thaliana, UniProt O49255 1-166)
T6 sequence: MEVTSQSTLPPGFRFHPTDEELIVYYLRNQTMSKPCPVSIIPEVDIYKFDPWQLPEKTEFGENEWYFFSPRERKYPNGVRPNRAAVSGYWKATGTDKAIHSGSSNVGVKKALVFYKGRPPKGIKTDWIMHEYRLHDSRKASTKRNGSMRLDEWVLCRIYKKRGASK
How it was run: as §1

GST-NST2(1-184) = target: T7, GST-NST2(1-184) (Arabidopsis thaliana, UniProt Q9M274 1-184)
T7 sequence: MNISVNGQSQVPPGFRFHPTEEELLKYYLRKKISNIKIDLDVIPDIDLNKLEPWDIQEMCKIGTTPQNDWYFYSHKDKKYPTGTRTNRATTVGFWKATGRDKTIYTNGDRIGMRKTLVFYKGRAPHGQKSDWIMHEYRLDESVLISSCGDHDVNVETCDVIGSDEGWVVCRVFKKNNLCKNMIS
How it was run: as §1

GST-NTL8 NAC domain = target: T8, GST-NTL8 NAC domain (Arabidopsis thaliana, UniProt Q9XIN7 14-156)
T8 sequence: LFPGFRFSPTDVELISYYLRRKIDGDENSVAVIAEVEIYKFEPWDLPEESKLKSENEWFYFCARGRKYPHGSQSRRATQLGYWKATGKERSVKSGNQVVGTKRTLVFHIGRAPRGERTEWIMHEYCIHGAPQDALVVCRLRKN
How it was run: as §1

GST-SND1(1-203) = target: T9, GST-SND1(1-203) (Arabidopsis thaliana, UniProt Q9LPI7 1-203)
T9 sequence: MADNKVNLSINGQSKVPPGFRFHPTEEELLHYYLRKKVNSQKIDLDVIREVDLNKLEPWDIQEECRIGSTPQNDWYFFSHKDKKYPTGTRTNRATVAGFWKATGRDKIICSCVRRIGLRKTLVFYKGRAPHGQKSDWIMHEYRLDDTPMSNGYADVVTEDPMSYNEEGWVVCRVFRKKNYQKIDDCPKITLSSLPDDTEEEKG
How it was run: as §1

GST-VND3 NAC domain = target: T10, GST-VND3 NAC domain (Arabidopsis thaliana, UniProt Q9FH59 12-162)
T10 sequence: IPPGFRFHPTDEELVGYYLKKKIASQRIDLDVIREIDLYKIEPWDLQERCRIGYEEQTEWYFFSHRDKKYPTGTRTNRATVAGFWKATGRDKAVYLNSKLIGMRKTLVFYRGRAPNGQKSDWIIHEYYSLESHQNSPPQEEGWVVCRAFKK
How it was run: as §1

GST-VND7 NAC domain = target: T11, GST-VND7 NAC domain (Arabidopsis thaliana, UniProt Q9C8W9 9-158)
T11 sequence: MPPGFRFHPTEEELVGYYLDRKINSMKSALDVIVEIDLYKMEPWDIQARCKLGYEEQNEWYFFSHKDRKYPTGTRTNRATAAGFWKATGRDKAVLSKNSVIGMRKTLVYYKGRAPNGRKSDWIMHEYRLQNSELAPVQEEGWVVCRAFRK
How it was run: as §1

Sequence | binding signal (GST-ANAC092(1-176)) [E-score] | binding signal (GST-NTL6(1-168)) [E-score] | binding signal (GST-ANAC019 NAC domain) [E-score] | binding signal (GST-ANAC055(1-171)) [E-score] | binding signal (GST-ATAF1 NAC domain) [E-score] | binding signal [1] [E-score] | binding signal (GST-NAP(1-166)) [E-score] | binding signal (GST-NST2(1-184)) [E-score] | binding signal (GST-NTL8 NAC domain) [E-score] | binding signal (GST-SND1(1-203)) [E-score] | binding signal (GST-VND3 NAC domain) [E-score] | binding signal (GST-VND7 NAC domain) [E-score]
CTTACGTA | 0.423 | 0.161 | 0.457 | 0.421 | 0.407 | 0.435 | 0.363 | 0.313 | 0.219 | 0.405 | 0.43 | 0.433
GTTGCGTA | 0.486 | 0.184 | 0.461 | 0.431 | 0.415 | 0.49 | 0.477 | 0.465 | 0.216 | 0.495 | 0.452 | 0.466
GGAGGTAA | 0.079 | 0.202 | 0.0898 | 0.0701 | 0.137 | 0.122 | 0.146 | 0.106 | 0.435 | 0.19 | 0.139 | 0.0814
GTTACGTA | 0.463 | 0.214 | 0.482 | 0.473 | 0.463 | 0.456 | 0.483 | 0.337 | 0.319 | 0.442 | 0.471 | 0.477
AAGGTAAC | 0.233 | 0.309 | 0.141 | 0.185 | 0.142 | 0.285 | 0.151 | 0.232 | 0.441 | 0.188 | 0.154 | 0.194
GTAAGGAA | 0.259 | 0.486 | 0.23 | 0.193 | 0.239 | 0.29 | 0.268 | 0.271 | 0.392 | 0.35 | 0.231 | 0.236
GAAACGTA | 0.355 | 0.0734 | 0.241 | 0.219 | 0.224 | 0.411 | 0.223 | 0.212 | 0.288 | 0.435 | 0.332 | 0.268
GCACGAAA | 0.401 | 0.0615 | 0.253 | 0.197 | 0.165 | 0.441 | 0.245 | 0.0864 | 0.0576 | 0.211 | 0.173 | 0.145
AACGTAAT | 0.293 | 0.183 | 0.266 | 0.32 | 0.359 | 0.357 | 0.286 | 0.309 | 0.114 | 0.449 | 0.359 | 0.274
CCACGCAA | 0.472 | 0.116 | 0.383 | 0.363 | 0.235 | 0.474 | 0.305 | 0.348 | 0.0836 | 0.41 | 0.354 | 0.337
TGCCGTAA | 0.432 | 0.114 | 0.448 | 0.408 | 0.436 | 0.433 | 0.402 | 0.328 | 0.324 | 0.457 | 0.437 | 0.449
CTTAAGTA | 0.154 | 0.416 | 0.0907 | 0.178 | 0.207 | 0.198 | 0.0567 | 0.207 | 0.264 | 0.267 | 0.218 | 0.182
GCAAGTAA | 0.339 | 0.409 | 0.211 | 0.198 | 0.151 | 0.415 | 0.056 | 0.223 | 0.264 | 0.352 | 0.231 | 0.232
